Data on eight compounds can be found in PubChem BioAssay (Tox21).

A short description of experiment [1]: Nuclear factor erythroid 2-related factor 2/antioxidant responsive element (Nrf2/ARE) small molecule agonists: qHTS cell viability counter screen in human keratinocytes (AID 1919968; active = well fitted curve in the direction sought with a large enough effect in the repeat runs; an effect the other way counts as inactive or inconclusive; note: nearly all actives have a fitted effect of over 55% in size). Put shortly:
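Measured as CellTiter-Fluor fluorescence, this readout tracks cytotoxicity in the same wells as the ARE-luciferase screen. HaCaT reporter cells (1,500/well) received compounds after a 5 h pre-incubation and were exposed for 23 h.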

Experiment [2] is described as follows: Nuclear factor erythroid 2-related factor 2/antioxidant responsive element (Nrf2/ARE) small molecule agonists: luciferase reporter gene qHTS assay in human keratinocytes (AID 1919969). Note: nearly all actives have a fitted effect of over 35% in size.
For experiment [3], the target named is Gonadotropin-releasing hormone receptor (Homo sapiens) (UniProt P30968). Briefly: Human gonadotropin-releasing hormone receptor (GnRHR) small molecule agonists, calcium flux assay in GnRHR-HEK293 cells (AID 1920063). Note: nearly all actives have a fitted effect of over 35% in size. An outline of the steps: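 Fluorescence kinetics (480 nm excitation, 540 nm emission; 3 min, 1 s steps) report calcium mobilisation in human GnRHR-HEK293 cells in agonist mode. Dye incubation: 1 h, 37 C.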
Chain of Gonadotropin-releasing hormone receptor (Homo sapiens) (P30968 whole entry, looked up): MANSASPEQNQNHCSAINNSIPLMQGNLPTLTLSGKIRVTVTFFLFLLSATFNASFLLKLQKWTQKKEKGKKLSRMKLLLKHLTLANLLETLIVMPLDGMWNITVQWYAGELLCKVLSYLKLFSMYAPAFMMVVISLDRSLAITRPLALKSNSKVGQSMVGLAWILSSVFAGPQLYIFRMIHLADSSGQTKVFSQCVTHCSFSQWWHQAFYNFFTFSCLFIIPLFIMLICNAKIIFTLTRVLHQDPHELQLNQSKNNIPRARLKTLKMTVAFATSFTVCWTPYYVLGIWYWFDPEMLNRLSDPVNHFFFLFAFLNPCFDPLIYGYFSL

The target of experiment [4] is KiSS-1 receptor (Homo sapiens) (UniProt Q969F8). Briefly: Human kisspeptin (KISS1R) small molecule agonists, calcium flux assay in KISS1R-HEK293 cells (AID 1920064; active = well fitted curve in the direction sought with a large enough effect in the repeat runs; an effect the other way counts as inactive or inconclusive). Put shortly: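 Measures KISS1R agonism through calcium-sensitive dye fluorescence in stably transfected HEK293 cells, read for 3 min after pin-tool compound delivery; 15-point titrations in triplicate.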
Chain of KiSS-1 receptor (Homo sapiens) (Q969F8 whole entry, looked up): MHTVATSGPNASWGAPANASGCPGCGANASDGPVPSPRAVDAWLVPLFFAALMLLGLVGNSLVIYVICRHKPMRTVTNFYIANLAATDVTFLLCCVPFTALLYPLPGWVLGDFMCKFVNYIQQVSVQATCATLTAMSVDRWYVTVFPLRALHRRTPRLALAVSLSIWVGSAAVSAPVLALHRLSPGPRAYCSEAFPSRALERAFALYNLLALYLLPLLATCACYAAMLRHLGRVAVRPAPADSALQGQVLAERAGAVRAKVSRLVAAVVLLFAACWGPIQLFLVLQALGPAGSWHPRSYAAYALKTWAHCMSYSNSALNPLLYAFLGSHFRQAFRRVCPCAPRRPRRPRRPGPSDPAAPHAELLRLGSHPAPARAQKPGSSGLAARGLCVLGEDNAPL

Experiment [5] is described as follows: G protein-coupled receptor (GPCR) small molecule agonists, calcium flux assay: HEK293 wild type cell line counter screen (AID 1920065). An outline of the steps: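 Readout: fluorescence at 480 nm excitation/540 nm emission, sampled at 1 s intervals for 3 min. Cells had been cultured 18 h, then dye-loaded 1 h at 37 C before compound or ATP addition.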
The nature of experiment [6]: p53 small molecule agonists, cell-based qHTS assay with rat liver microsomes: qHTS cell viability counter screen (AID 1963580). Note: nearly all actives have a fitted effect of over 45% in size. Put shortly:
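HCT-116 p53RE-bla, 4,000 cells/well, 5 h pre-incubation; cpd + rat liver microsomes 0.5 mg/mL + NADPH 0.5 mg/mL (final); 16 h, 37 C; CellTiter-Glo, 30 min RT; luminescence.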

The target of experiment [7] is 5-hydroxytryptamine receptor 2A (Homo sapiens) (UniProt P28223). Kind of experiment: 5-hydroxytryptamine receptor 2A (HTR2A) small molecule agonists, cell-based qHTS assay (AID 1963587). Note: nearly all actives have a fitted effect of over 30% in size. Note: potency is the fitted concentration of half-maximal effect. Put shortly: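 Kinetic calcium-flux fluorescence (2 min, 1 sec intervals) after compound addition in agonist mode. HTR2A-CHO cells were cultured 18 h, then dye-loaded 1 h at 37 C.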
Chain of 5-hydroxytryptamine receptor 2A (Homo sapiens) (P28223 whole entry, looked up): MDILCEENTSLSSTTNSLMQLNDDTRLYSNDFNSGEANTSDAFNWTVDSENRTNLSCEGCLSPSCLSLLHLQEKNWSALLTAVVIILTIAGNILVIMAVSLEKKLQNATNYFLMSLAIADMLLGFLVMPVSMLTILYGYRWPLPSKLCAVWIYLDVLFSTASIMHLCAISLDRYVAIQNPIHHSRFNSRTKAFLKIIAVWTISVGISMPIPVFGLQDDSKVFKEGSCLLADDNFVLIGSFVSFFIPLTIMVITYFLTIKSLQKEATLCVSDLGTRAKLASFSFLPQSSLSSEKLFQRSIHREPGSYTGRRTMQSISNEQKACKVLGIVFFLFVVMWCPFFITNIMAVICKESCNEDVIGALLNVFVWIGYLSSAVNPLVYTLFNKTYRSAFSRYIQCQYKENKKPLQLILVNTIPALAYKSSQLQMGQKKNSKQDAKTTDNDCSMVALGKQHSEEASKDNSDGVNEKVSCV

Experiment [8] deals with Muscarinic acetylcholine receptor M1 (Homo sapiens) (UniProt P11229). Briefly: Cholinergic receptor muscarinic 1 (CHRM1) small molecule agonists, cell-based qHTS assay (AID 1963589). Note: nearly all actives have a fitted effect of over 35% in size. Put shortly:
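Each compound was tested at 15 concentrations across three independent runs on dye-loaded CHO cells stably expressing human CHRM1, reading intracellular calcium fluorescence kinetically at 1 sec intervals.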

A short description of experiment [9]: cAMP Responsive Elements (CRE) small molecule agonists, cell-based qHTS assay (AID 1963590). An outline of the steps:
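Cell line: CRE-bla HEK 293T; medium DMEM/10% dialyzed FBS/0.1 mM NEAA/1 mM pyruvate/25 mM HEPES; 3 h compound exposure; beta-lactamase FRET readout after 2 h substrate loading at RT.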

Experiment [10] is described as follows: cAMP Responsive Elements (CRE) small molecule antagonists, cell-based qHTS assay (AID 1963591; active = well fitted inhibition curve with a large enough effect in the signal ratio in the repeat runs, not every such curve was filed as active; the % refers to the signal ratio). Put shortly: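 Inhibition of NKH477-driven (0.25 uM final) CRE-beta-lactamase signal in HEK293T cells, 3 h compound exposure at 37 °C, detected by FRET substrate fluorescence.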
Experiment [11] concerns the target Beta-2 adrenergic receptor (Homo sapiens) (UniProt P07550). Kind of experiment: Adrenergic beta2 receptor (ADRB2) small molecule antagonists, cell-based qHTS assay (AID 1963592). Note: nearly all actives have a fitted effect of over 50% in size. Note: potency is the fitted concentration of half-maximal effect. An outline of the steps: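 Cells (CHO, stable ADRB2 overexpression) incubated 18-20hr at 37C; compounds added from DMSO; agonist mix (1nM isoproterenol, 100uM IBMX, 25uM Ro-20-1724) added; 0.5hr RT; d2-cAMP and anti-cAMP-cryptate added; 1hr RT; 665/615 nm read.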

The target of experiment [12] is D(2) dopamine receptor (Homo sapiens) (UniProt P14416). Briefly: Dopamine D2 receptor (DRD2) small molecule agonists, cell-based qHTS assay (AID 1963594). Note: nearly all actives have a fitted effect of over 35% in size. Put shortly: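 cAMP accumulation in DRD2-HEK293 cells measured by HTRF after 1 h detection; compounds added 10 min before NKH477 (200nM […]) forskolin-analogue stimulation, 30 min at room temperature, with Ro20-1724 present at 0.1 mM final.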
Chain of D(2) dopamine receptor (Homo sapiens) (P14416 whole entry, looked up): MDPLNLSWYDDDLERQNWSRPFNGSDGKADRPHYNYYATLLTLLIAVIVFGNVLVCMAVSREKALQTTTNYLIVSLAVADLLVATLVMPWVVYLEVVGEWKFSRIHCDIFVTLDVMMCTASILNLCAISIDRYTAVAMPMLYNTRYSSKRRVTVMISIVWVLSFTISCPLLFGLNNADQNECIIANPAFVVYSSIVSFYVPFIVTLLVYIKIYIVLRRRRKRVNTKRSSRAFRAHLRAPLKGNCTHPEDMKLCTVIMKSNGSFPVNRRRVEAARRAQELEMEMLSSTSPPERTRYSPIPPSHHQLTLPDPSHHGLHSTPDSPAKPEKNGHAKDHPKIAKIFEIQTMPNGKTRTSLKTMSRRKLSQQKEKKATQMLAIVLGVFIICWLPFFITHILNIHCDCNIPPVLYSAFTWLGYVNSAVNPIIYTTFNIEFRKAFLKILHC

Experiment [13] has the same target. Kind of experiment: Dopamine D2 receptor (DRD2) small molecule antagonists, cell-based qHTS assay (AID 1963595; active = well fitted inhibition curve with a large enough effect in the signal ratio in the repeat runs, with a control signal flat; the % refers to the signal ratio). An outline of the steps:
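Readout: HTRF cAMP, cAMP-d2 competing with cellular cAMP for anti-cAMP cryptate, read after 1 h. Cells: DRD2-HEK293. Conditions: 0.1 mM Ro20-1724, 12 nM quinpirole, 200 nM NKH477, 30 min RT.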

Experiment [14] in a line: p53 small molecule agonists, cell-based qHTS assay with human liver microsomes (AID 1963577). An outline of the steps:
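Fluorescence of the beta-lactamase reporter in p53RE-bla cells, detected with LiveBLAzer substrate (2 h, room temperature, dark), served as the read-out after 16 h compound exposure at 37 C with human liver microsomes and NADPH, each 0.5 mg/mL final.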

Experiment [15] can be described thus: p53 small molecule agonists, cell-based qHTS assay with rat liver microsomes (AID 1963578). Put shortly: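 Cells carrying a p53 response element–beta-lactamase reporter were plated and rested 5 h, then dosed with compound in DMSO plus rat liver microsomes and NADPH, each at 0.5 mg/mL final. After 16 h at 37 C, LiveBLAzer substrate was added for 2 h.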
Experiment [16] in a line: p53 small molecule agonists, cell-based qHTS assay with human liver microsomes: qHTS cell viability counter screen (AID 1963579). Note: nearly all actives have a fitted effect of over 45% in size. Put shortly:
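Cytotoxicity counter screen: p53RE-bla, 4,000 cells/well; 5 h settle, 37 C/5% CO2; cpd + HLM 0.5 mg/mL + NADPH 0.5 mg/mL (final); 16 h, 37 C; CellTiter-Glo, 30 min RT, luminescence.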

Experiment [17] can be described thus: p53 small molecule agonists, cell-based qHTS assay: qHTS cell viability counter screen (AID 1963581). Note: nearly all actives have a fitted effect of over 45% in size. An outline of the steps: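 In the same plates used for the p53 bla reporter, HCT-116 cells given compounds for 16 h at 37 C received CellTiter-Glo; luminescence was recorded 30 min later at room temperature.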
Experiment [18] in a line: p53 small molecule agonists, cell-based qHTS assay (AID 1963582; active = well fitted activation curve with a large enough effect in the signal ratio in the repeat runs, not every such curve was filed as active; the % refers to the signal ratio). An outline of the steps: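 Compounds are pin-transferred in DMSO onto p53RE-bla cells and incubated 16 h at 37 C. The B/G FRET beta-lactamase substrate is then applied for 2 h at RT and fluorescence recorded.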
Experiment [19] addresses Muscarinic acetylcholine receptor M1 (Homo sapiens) (UniProt P11229). Briefly: Cholinergic receptor muscarinic 1 (CHRM1) small molecule antagonists, cell-based qHTS assay (AID 1963588). Note: nearly all actives have a fitted effect of over 40% in size. Put shortly:
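CHRM1-CHO calcium-flux assay, antagonist mode. Cells were seeded 18 h, dye-loaded 1 h at 37 C and given compound for 5 min at RT, then acetylcholine was added at 50nM. FDSS fluorescence was read 3 min; 15 concentrations, three runs.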

Experiment [20] deals with 5-hydroxytryptamine receptor 2A (Homo sapiens) (UniProt P28223). Kind of experiment: 5-hydroxytryptamine receptor 2A (HTR2A) small molecule antagonists, cell-based qHTS assay (AID 1963586). Note: nearly all actives have a fitted effect of over 45% in size. Note: potency is the fitted concentration of half-maximal effect. An outline of the steps: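 Antagonist-mode intracellular calcium assay: DOI (4 nM) added after 5 min compound pre-incubation at room temperature to dye-loaded HTR2A-CHO cells. Fluorescence followed for 3 min, sampled every second.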

Records with an inconclusive call do not appear. Calls of active or inactive are those of the source. Unless noted, calls come from the whole dose curve.

Chain of Beta-2 adrenergic receptor (Homo sapiens) (P07550 whole entry, looked up): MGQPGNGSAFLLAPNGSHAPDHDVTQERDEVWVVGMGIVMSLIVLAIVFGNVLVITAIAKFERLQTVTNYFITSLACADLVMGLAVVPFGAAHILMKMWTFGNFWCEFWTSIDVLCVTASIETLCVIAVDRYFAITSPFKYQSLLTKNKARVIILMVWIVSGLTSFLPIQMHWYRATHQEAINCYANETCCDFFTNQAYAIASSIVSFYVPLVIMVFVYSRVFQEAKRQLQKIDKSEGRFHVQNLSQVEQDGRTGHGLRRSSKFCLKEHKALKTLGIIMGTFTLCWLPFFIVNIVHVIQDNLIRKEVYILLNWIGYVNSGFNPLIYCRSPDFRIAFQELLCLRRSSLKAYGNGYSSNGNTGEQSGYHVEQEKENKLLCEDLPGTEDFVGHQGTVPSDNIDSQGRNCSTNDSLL
Chain of Muscarinic acetylcholine receptor M1 (Homo sapiens) (P11229 whole entry, looked up): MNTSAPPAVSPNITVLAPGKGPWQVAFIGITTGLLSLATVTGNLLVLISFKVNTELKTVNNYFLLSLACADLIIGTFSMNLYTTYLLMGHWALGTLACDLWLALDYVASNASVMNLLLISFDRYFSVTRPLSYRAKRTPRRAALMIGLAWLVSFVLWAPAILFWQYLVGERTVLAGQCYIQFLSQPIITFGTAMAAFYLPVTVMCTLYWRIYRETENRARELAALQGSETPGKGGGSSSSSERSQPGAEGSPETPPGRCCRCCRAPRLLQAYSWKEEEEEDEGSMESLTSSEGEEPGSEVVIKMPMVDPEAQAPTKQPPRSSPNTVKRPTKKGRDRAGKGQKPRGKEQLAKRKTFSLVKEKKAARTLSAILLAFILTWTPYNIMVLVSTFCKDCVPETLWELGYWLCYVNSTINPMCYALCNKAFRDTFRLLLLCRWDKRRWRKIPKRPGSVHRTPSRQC

`Clc1cccc(SC2CCNCC2)n1`: the Potency entry in experiment [1], in experiment [2], in [3], in experiment [4], in [5] and in [6] was “inactive” throughout. For the same compound, the Potency entry in experiment [8], in experiment [9], in experiment [10], in [12] and in experiment [13] was “inactive” each time. The Potency in experiment [7] is 84.9 nM (active); in experiment [11] it was 15 µM (active).

Take `ClCCCN1CCN(c2cccc(Cl)c2)CC1`: the Potency entry in [1], in experiment [2], in experiment [3], in experiment [4], in [14] and in [15] was “inactive” throughout. Moreover, the Potency entry in experiment [16], in [6], in experiment [17], in experiment [18], in experiment [7] and in [19] was “inactive” each time. In addition, the Potency entry in experiment [8], in [9], in [10], in [11] and in experiment [13] was “inactive” in each case.

With `COc1cc(CCN)cc(OC)c1OC`, the Potency entry in experiment [1], in [2], in experiment [3], in [4], in [14] and in experiment [15] was “inactive” throughout. In addition, the Potency result in experiment [16], in experiment [6], in experiment [17], in experiment [18], in experiment [19] and in [9] was “inactive” throughout. Besides, the Potency result in experiment [10], in [12] and in experiment [13] was “inactive” in each case. The Potency in experiment [20] is 182 nM (active); in [7] it was 75.2 nM (active).

Take `[As]#[In]`: the Potency entry in [1], in [2], in experiment [3], in experiment [4], in experiment [14] and in [15] was “inactive” throughout. Moreover, the Potency result in experiment [16], in experiment [17], in experiment [18], in experiment [7], in [19] and in experiment [8] was “inactive” each time. The Potency result in experiment [9], in experiment [10], in experiment [11], in experiment [12] and in [13] was “inactive” throughout.

As for `C#CC1(O)CCCCC1`, the Potency result in experiment [1], in experiment [2], in [3], in experiment [4], in experiment [14] and in [16] was “inactive” throughout. The Potency entry in experiment [6], in experiment [17], in experiment [18], in experiment [20], in experiment [7] and in [19] was “inactive” each time. Moreover, the Potency entry in [8], in [9], in experiment [10], in [11], in experiment [12] and in [13] was “inactive” in each case.

On to `N#CCCl`, for which the Potency result in experiment [1], in [2], in [3], in experiment [4], in [14] and in experiment [15] was “inactive” in each case. Moreover, the Potency entry in experiment [16], in experiment [17], in experiment [18], in experiment [20], in experiment [7] and in experiment [19] was “inactive” throughout. The Potency entry in [8], in experiment [12] and in experiment [13] was “inactive” throughout.

`CCC1COC(Cn2cncn2)(c2ccc(Cl)cc2Cl)O1` (stereo not drawn): the Potency entry in experiment [1], in [2], in [3], in experiment [4], in experiment [15] and in experiment [6] was “inactive” throughout. For the same compound, the Potency entry in experiment [17], in experiment [18], in [20], in experiment [7], in [19] and in experiment [8] was “inactive” throughout. Further, the Potency entry in experiment [12] and in experiment [13] was “inactive” in each case.

With `CCOC(=O)COc1ccc(Cl)cc1Cl`, the Potency result in experiment [1], in [2], in experiment [3], in experiment [4], in experiment [14] and in [16] was “inactive” throughout. Besides, the Potency result in experiment [6], in [17], in experiment [18], in experiment [20], in experiment [7] and in experiment [19] was “inactive” throughout. The Potency entry in [8], in experiment [10], in [11], in experiment [12] and in experiment [13] was “inactive” throughout.
